Assays:
Test in all cases: PBM binding z-score (relative to random genomic background probes); higher = stronger binding; sequences stand for … in GC…GCGATTGACAGCGTAGAATGAAGG
[1] = tested on: FXR:RXRa (NR concentration 270 nM, RXRa partner concentration 90 nM)
In short: (§1)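 Binding z-scores take random background probes as their reference. They come from custom Agilent 4×180K protein-binding microarrays incubated 1 h with ligand-free nuclear receptor dimers, with antibodies against each partner (one per run) detecting binding. Scanned fluorescence was regression-normalized.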

[2] = tested on: LXRa:RXRa (NR concentration 270 nM, RXRa partner concentration 90 nM)
In short: as §1

[3] = tested on: LXRa homodimer (NR concentration 270 nM)
In short: as §1

[4] = tested on: LXRb:RXRa (NR concentration 270 nM, RXRa partner concentration 90 nM)
In short: as §1

[5] = tested on: LXRb homodimer (NR concentration 270 nM)
In short: as §1

[6] = tested on: PPARa:RXRa (NR concentration 270 nM, RXRa partner concentration 90 nM)
In short: as §1

[7] = tested on: PPARg:RXRa (NR concentration 180 nM, RXRa partner concentration 90 nM)
In short: as §1

[8] = tested on: PPARg:RXRa 270nM:90nM, anti-RXR (NR concentration 270 nM, RXRa partner concentration 90 nM)
In short: as §1

[9] = tested on: PPARg:RXRa 30nM:10nM, anti-RXR (NR concentration 30 nM, RXRa partner concentration 10 nM)
In short: as §1

[10] = tested on: PPARg:RXRa 90nM:30nM, anti-RXR (NR concentration 90 nM, RXRa partner concentration 30 nM)
In short: as §1

Sequence | PBM binding z-score [1] | PBM binding z-score [2] | PBM binding z-score [3] | PBM binding z-score [4] | PBM binding z-score [5] | PBM binding z-score [6] | PBM binding z-score [7] | PBM binding z-score [8] | PBM binding z-score [9] | PBM binding z-score [10]
GATACAGGGTCAATGCCAGAGTACGCGTATTGAT | 6.02 | 3.64 | -0.0445 | 3.44 | -0.0572 | 5.2 | 4.79 | 4.33 | 1.52 | 2.95
GCTGCTAGGTCAACTGAGGGTCAGCTAAAGCTCG | 5.12 | 4.47 | 1.48 | 3.45 | 0.289 | 4.35 | 3.55 | 4.15 | 0.901 | 2.72
CCTACTGGGCCAAGGTCATTGAGCAGTCAAAGCA | 3.17 | 3.17 | 0.657 | 2.72 | -0.573 | 4.19 | 4.27 | 4.54 | 1.77 | 3.8
ATATGTAGGTTAAGGTCATTCAGAAAGTAGGGAA | 5.54 | 5.3 | 3.85 | 4.59 | 1.75 | 5.54 | 8.49 | 6.99 | 5.28 | 7.39
ATCGAATGGTCGAGGTGAGTATAGAGAAAGGGAA | 0.114 | -0.0823 | -0.329 | -0.326 | -0.256 | 0.069 | 0.444 | -0.0117 | 0.061 | 0.091
ATATGTAGATTAGGGTCATTCAGAAAGTAGGGAA | 4.07 | 3.39 | 0.828 | 4.21 | 1.27 | 4.91 | 3.51 | 3.48 | 1.4 | 2.69
CGAACTAGGTCAGAGGACAGTGAAAGGCGACGTA | 1.21 | 0.781 | -0.404 | 0.187 | -0.968 | 3.61 | 8.37 | 6.52 | 6.22 | 7.35
CCTTACGGGTCCCTGACAGGTTATAGCATTTGGA | -0.274 | -0.086 | 0.128 | -0.0575 | -0.647 | 0.0699 | 0.112 | -0.345 | -0.32 | -0.402
CGTCAAAGTTCAAGCTAACGTAACAGAAAGCAGC | 7.1 | 6.1 | 3.7 | 3.81 | 1.32 | 4.93 | 4.58 | 5.18 | 2.29 | 4.32
TATCCTAGGTCAGATCGGGCCAGTATACGCTATA | 2.81 | 3.67 | 2.41 | 2.2 | 1.81 | 2.49 | 1.46 | 2.04 | 0.691 | 1.56
ACTAGGTGGTCAGCTGAGGTCACACACAATTCGG | 3.12 | 3.37 | 2.31 | 3.52 | -0.173 | 3.87 | 2.43 | 2.63 | 0.956 | 2.14
CGAACTAGGTCACCAGGACAGTGATGAGGTTGGA | 3.92 | 2.37 | 0.0863 | 1.49 | -0.567 | 4.96 | 8.57 | 6.62 | 4.75 | 6.58
CGAACTAGGTTAAAGGACAGTGAAAGGCGACGTA | -0.0523 | 0.122 | -0.254 | 0.129 | -0.736 | 3.82 | 7.8 | 7.53 | 7.49 | 8.79
CGAACTAGGTCACCAGGACAGTGGAGAGGTTGGA | 4.02 | 2.46 | 0.169 | 1.58 | -0.484 | 5.13 | 8.7 | 7.06 | 4.41 | 6.57
CGTTCAAGGTCATAGGAGGTCAGTGAAGACAGAT | 7.91 | 7.81 | 5.4 | 6.52 | 1.26 | 6.19 | 6.82 | 6.49 | 2.97 | 5.27
CGAACTAGGTCACCAGAACAGTGAAGAGGTTGGA | 3.61 | 2.14 | -0.204 | 1.65 | -0.116 | 5.2 | 8.46 | 6.91 | 5.08 | 6.61
CGAACTATGTCAAAGGACAGTGAAAGGCGACGTA | 0.0509 | 0.00479 | -0.268 | -0.115 | -0.346 | 2.68 | 5.1 | 5.42 | 4.42 | 5.74
TAGCCTAGGTCATTTGGCCAGTATAGTACGCATC | 4.44 | 3.74 | 1.16 | 2.71 | 1.07 | 3.48 | 2.06 | 2.03 | 0.424 | 1.5
CCTTACGGGTCAAGGTTATCGCACGGGTGGTACG | 6.04 | 3.62 | 0.367 | 2.95 | 0.18 | 5.07 | 4.85 | 5.31 | 2.29 | 3.7
GGAACGAGGGCAAAGGTGATAGCATCTGTCGACG | 2.08 | 1.64 | -0.402 | 1.23 | -0.651 | 4.97 | 9.32 | 8.6 | 7.51 | 9.41
CCTACTGGGCCATACAGAGGTCATTGATCATATG | 2.83 | 4.1 | 5.31 | 3.73 | 0.274 | 3.89 | 2.98 | 3.58 | 1.03 | 2.85
AGTCAAAGTTCACGAGGTAACGTAAGATTCAGCT | 7.1 | 6.36 | 3.51 | 4.18 | 1.13 | 5.7 | 7.78 | 7.53 | 4.79 | 7.08
AATACAGGGTCACTGGGCCAGAGTAGGTACGAAT | 6.75 | 5.6 | 1.01 | 4.21 | 0.418 | 6.23 | 8.71 | 6.98 | 3.69 | 5.91

Reference: the supplement of paper PMC6555819
